Measured values reported in PubChem BioAssay AID1851 (National Center for Advancing Translational Sciences (NCATS), 2009).
Screen size: about 16,000 compounds; about 5,100 (32%) were called active. About 25% were inconclusive and are not listed. Calls come from the whole dose curve; as a rule, active = well fitted curve in the direction sought with a large enough effect; inconclusive = small, poorly fitted or top-dose-only effect, or effect the other way; inactive = no such curve, though single readings can be large or run the other way. The list shows a part of the results.

Target: Cytochrome P450 3A4 (Homo sapiens) (UniProt P08684)
Experiment: Cytochrome panel assay with activity outcomes
Settings: recombinant CYP, pro-luciferin dealkylation, luminescence, p450-cyp3a4; series mostly up to 57.1 µM; activity, negative = inhibition: at the top concentration
% is set by controls: 0 for no effect and ±100 for the full control effect.

Chain of Cytochrome P450 3A4 (Homo sapiens) (P08684 whole entry, looked up): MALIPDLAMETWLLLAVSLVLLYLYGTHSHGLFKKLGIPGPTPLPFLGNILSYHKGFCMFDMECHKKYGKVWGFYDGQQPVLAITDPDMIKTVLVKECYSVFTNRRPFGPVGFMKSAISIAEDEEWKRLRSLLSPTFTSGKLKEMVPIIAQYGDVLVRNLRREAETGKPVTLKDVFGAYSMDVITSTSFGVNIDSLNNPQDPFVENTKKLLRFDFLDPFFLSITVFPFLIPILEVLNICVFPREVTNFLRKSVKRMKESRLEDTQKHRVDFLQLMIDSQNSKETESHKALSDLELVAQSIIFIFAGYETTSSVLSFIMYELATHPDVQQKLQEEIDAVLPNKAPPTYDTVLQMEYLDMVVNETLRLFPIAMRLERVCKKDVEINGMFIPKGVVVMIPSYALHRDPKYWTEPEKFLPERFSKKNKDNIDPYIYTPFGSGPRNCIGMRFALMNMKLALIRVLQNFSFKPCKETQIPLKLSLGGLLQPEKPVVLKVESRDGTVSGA

activity, negative = inhibition, inactive:
O=C(c1ccco1)N1CCC2(CC1)CN(c1cccc(-c3ccccc3)c1)C2 -14.6%, N=C(N)CCNC(=O)[C@@H]1CCC(N)=N1 -7.02% [at 11.4 µM], COc1ccc2c(c1)-c1c(sn(-c3ccc(OC)c(OC)c3)c1=S)C(C)(C)N2 -15.9% [at 2.29 µM], Cc1ccc2[nH]c(-c3ccccc3)c(CN(C)C)c(=O)c2c1 9.06% [at 2.29 µM], Cn1nnnc1SCC(=O)Nc1ccccc1[N+](=O)[O-] 6.06%, O=C(Nc1ccc(Nc2ccc3c(c2)C(=O)c2ccccc2C3=O)c2c1C(=O)c1ccccc1C2=O)c1ccccc1 -7.98% [at 11.4 µM], CCCCNC(=O)C1CC(=O)N(CCC(C)C)C1 (stereo not given) 0.276% [at 11.4 µM], CC(C)(C)NC(=O)C(=O)NNC(=O)c1ccccc1 5.58%, Cc1ccc(C)c(S(=O)(=O)NC(CC(C)C)C(=O)O)c1 (stereo not given) -37.6%, CN1CCN(c2ncc3ncc(=O)n(-c4ccccc4)c3n2)CC1 -3.73%, COc1ccc([C@@H]2CC(=O)c3c(O)cc(O[C@H]4O[C@@H](CO[C@H]5O[C@@H](C)[C@@H](O)[C@@H](O)[C@@H]5O)[C@@H](O)[C@@H](O)[C@@H]4O)cc3O2)cc1O -1.85% [at 25.6 µM], NC(=O)C1CCN(C(=O)OCc2ccccc2)CC1 -2.06%, CC(=O)N(CC(=O)O)c1ccccc1C(=O)O -0.567%, COc1ncnc(NS(=O)(=O)c2ccc(N)cc2)c1OC -8.96% [at 25.6 µM], Clc1ccc2oc(-c3cccnc3)nc2c1 -3.98%, C/C(CC(=O)Nc1cc(C)ccn1)=N\NC(=O)COc1cccc(C)c1 -15.1% [at 2.29 µM], N#Cc1ccc(-c2ccc(F)cc2)nc1Oc1ccc(Cl)c(Cl)c1 -17.9%, Cc1nc(Sc2ccccc2)c(C#N)cc1-c1ccccc1 -21.7%, CCOC(=O)N/N=C1/C[C@@H](O)[C@@H](O)[C@@H]2[C@@H]3C(=O)N(C(C)(C)C)C(=O)[C@H]3CC[C@H]12 -10.6% [at 11.4 µM], O=C(O)c1cc(-c2ccc3cc4c(cc3c2)OCO4)nc2ccccc12 -17.7% [at 11.4 µM], COc1cc(-c2ccc(=O)[nH]n2)ccc1OC(F)F -15.5% [at 25.6 µM], Nc1nc(Nc2ccccc2)nc2c1ncn2[C@@H]1O[C@@H](CO)[C@H](O)[C@H]1O -18.5%, Cc1nn(C(=O)CN2C(=O)c3ccccc3C2=O)c(C)c1Br 11.3%, CSc1nc2ccccc2cc1/C=C(\C#N)c1ccc(Cl)cc1Cl 25.6% [at 11.4 µM], O=C(NNC(=S)NC(=O)c1cccnc1)c1ccccc1 1.97% [at 2.29 µM], CCOc1ccc(-c2nnc3ccc(SC)nn23)cc1 9.6%, COc1ccc(-c2nnc3n2N=C(C)CS3)cc1 -7.27%, CCC(=O)Nc1ncnc2ncn(C(=O)CC)c12 -6.29% [at 11.4 µM], CCNC(=O)NC1(C(=O)Nc2ccc3c(c2)OCCO3)CCCCC1 -6.09%, O=C(O)CSc1ccn(Cc2ccccc2)c1 -1.15% [at 11.4 µM], CNc1csc(C)c(C)c1=O -19.3%, Nc1cccc2cc(S(=O)(=O)Nc3ccc(C(=O)O)cc3)ccc12 -7.54% [at 11.4 µM], Clc1ccc(Cl)c(OCc2cc(-c3ccccc3Cl)on2)c1 10.7%, CCS(=O)(=O)N1CCC(C(=O)NCCN2CCN(Cc3ccccc3)CC2)CC1 -22.5%, Clc1ccc(SCc2cc(-c3ccccc3)no2)cc1 -27.4%, N#Cc1cccc(-c2nc3cnc(Nc4ccccc4)nc3n(C[C@H]3CCCO3)c2=O)c1 -14.4%, CC(=O)NC1=NC(=O)CS1 -4.9%, CC(=O)Nc1ccc(NC(=O)C/C(C)=N/NC(=O)C(=O)N2CCCC2)cc1 -6.22%, C[N+](C)(N)CCC[N+](C)(C)N -4.61% [at 11.4 µM], CC(C)(CN)CN -13.3% [at 11.4 µM], CCn1cc(C(=O)O)c(=O)c2cc(F)c(N3CCNCC3)nc21 -15.4% [at 25.6 µM], CC(=O)N(/N=C1\Sc2ccccc2C1=O)c1ccccc1 -26.1%, O=C(N/N=C/c1cccc(OC2CSC2)c1)c1ccccc1O -1.49% [at 2.29 µM], O=C(O)CN(CCN(CC(=O)O)CC(=O)O)CC(=O)O.[Cu] 10.2% [at 11.4 µM], COc1ccc(NS(=O)(=O)c2ccc(I)cc2)cc1N1CCN(C)CC1 -53%, COc1ccc2c(c1)c(CC(=O)O)c(C)n2C(=O)c1ccccc1 5.91%, CN(C)/C=N/c1ncc(C(=O)c2ccc3ccccc3c2)s1 -17%, CC(=O)CSc1nnc(Cc2ccc([N+](=O)[O-])cc2)o1 7.56% [at 2.29 µM], O=C(N/N=C/c1ccco1)c1ccccn1 -1.69%, Cc1ccc(C2=C(Cl)C(=O)C(c3ccc(C)cc3)=C(Cl)C2=O)cc1 -1.66% [at 11.4 µM], CSCC[C@@H]1NC(=O)C/C=C\[C@@H](C)COC(=O)[C@@H](C)COC1=O -21.5% [at 11.4 µM], CCOC(=O)C1CCN(C(=O)C2CCN(S(=O)(=O)N3CCCC3)CC2)CC1 6.47%

AC50, inactive:
O=C(O)CP(=O)(O)O

AC50, active:
Cc1ccc2nc(NC(=O)COC(=O)c3ccc(Br)o3)sc2c1 15.8 µM, COC(=O)[C@@]1(Cc2ccc(F)cc2)[C@H]2c3cc(C(=O)N4CCCC4)n(Cc4ccc(C)o4)c3C[C@H]2CN1C(=O)c1ccccc1 3.16 µM, Cc1nn(CCc2n[nH]c(=S)n2-c2ccc(F)c(Cl)c2)c(C)c1[N+](=O)[O-] 3.16 µM, COc1ccccc1N1CCN(C[C@@H]2CN3C(=O)N(C)c4ccccc4C3=N2)CC1 15.8 µM, COc1ccccc1/C=C/C(=O)c1c2c(c(C)[nH]c1=O)CCCC2 3.98 µM, COc1ccc(NC(=O)C2c3cc(OC)c(OC)cc3C(=O)N(C)C2c2cccnc2)cc1OC (stereo not given) 25.1 µM, c1ccc2nc(-c3ccncc3)ccc2c1 2.82 µM, Cc1ccc(Nc2nc(-c3sc(NC(=O)c4ccc([N+](=O)[O-])cc4)nc3C)cs2)cc1 10 µM, O=C(OCCNC(=O)c1ccc2ccccc2n1)c1ccc(F)cc1 14.1 µM, O=C(Cc1ccccc1[N+](=O)[O-])NCCSCc1c(F)cccc1Cl 14.1 µM, Cc1ccc2c(CC(=O)OCc3cc(=O)n4c(n3)sc3ccccc34)coc2c1 7.94 µM, O=C(c1ccccc1)c1nc2ccccc2n(CCCn2c(=O)c(C(=O)c3ccccc3)nc3ccccc32)c1=O 1.41 µM, CCOC(=O)c1ccc(NC(=O)COc2ccccc2OC)cc1 31.6 µM, CCOC(=O)C(=CNc1cccc(C)c1C)C(=O)OCC 15.8 µM, O=C(O)c1ccccc1C(=O)NNc1ccc(Cl)cc1 7.94 µM, COc1cccc(-c2nc(NCCNC(C)=O)c3ccccc3n2)c1 12.6 µM, CCOc1ccc(-n2c(SCC(=O)Nc3ccccc3C)n[nH]c2=O)cc1 12.6 µM, Fc1ccc(Nc2nc(-c3ccoc3)nc3ccccc23)cc1 3.98 µM, Cc1ccc(CNC(=O)C2(NC(=O)Nc3ccc(C)cc3)CCCCC2)cc1 2.51 µM, O=C(Cn1c(-c2cscn2)nc2ccccc21)Nc1cc(F)ccc1F 14.1 µM, O=C(CSc1nnc(CNc2ccc(F)cc2)o1)OC1CCCCC1 28.2 µM, COCCn1c(=O)c(CCc2ccccc2)nc2cnc(N(C)C)nc21 15.8 µM, Cc1cc(Cl)nc2ccc(Cc3ccc4nc(Cl)cc(C)c4c3)cc12 3.16 µM, Cn1c(Sc2ccc(-c3cccnc3)n2C)ccc1-c1cccnc1 0.631 µM, N#C/C(=C\c1c[nH]c2ccccc12)C(=O)c1ccc(O)c(O)c1 7.94 µM, O=C(COc1cccc2ccccc12)NNC(=O)c1cccs1 25.1 µM, Cc1ccc(NC(=O)/C(=C/c2cccc([N+](=O)[O-])c2)NC(=O)C2CCCCC2)c(C)c1 1 µM, Cc1ccc(-c2cc(C(=O)NCc3ccco3)c3ccccc3n2)s1 10 µM, CCN(CC)C[C@@H]1CCCCN1CC(=O)N1c2ccccc2C(=O)Nc2cccnc21 12.6 µM, CCc1nc(SCC(=O)NCCc2ccccc2)c2oc3ccccc3c2n1 3.55 µM, COC(=O)[C@@]1(Cc2ccc(F)cc2)[C@H]2c3cc(C(=O)N(C)C)n(Cc4ccc(Cl)c(C(F)(F)F)c4)c3C[C@H]2CN1C(=O)c1ccccc1 2 µM, O=c1c2c(-c3cccs3)csc2[nH]c(=S)n1-c1ccccc1 14.1 µM, COc1cccc(C(=O)Nc2ccc(-c3nnc(-c4ccco4)o3)cc2)c1 4.47 µM, O=[N+]([O-])c1cccnc1NCCNc1ncc(C(F)(F)F)cc1Cl 12.6 µM, O=C(Nc1ccc2c(c1)OCCO2)c1cccc2nc3ccccc3nc12 11.2 µM, C[C@@]12C[C@H](O)[C@@H]3[C@H](CCC4=CC(=O)CC[C@]43C)[C@H]1CC[C@@H]2c1csc(N)n1 2.51 µM, COc1ccc(C(=O)Nc2cc(OC)cc(OC)c2)cc1 14.1 µM
